Assay outcomes (PubChem BioAssay)
Most compounds without a hit are left out; they make up all but 10% or so of the library.
SARS PLP yeast = inhibitors of SARS-CoV papain-like protease in yeast; Potency, µM (top dose mostly 32.9 µM), for the others: top-dose activity, positive = growth rescue, most hits filed as activators; AID 485353; actives 0.19% (n = 330,000); S. cerevisiae expressing SARS-CoV PLpro, growth rescue; calls by dose curve; also: 0% is about no effect; nearly all actives have a fitted effect of over 55% in size
Pf growth 48h = P. falciparum growth inhibition at 48 hours (one generation); P. falciparum luciferase growth in erythrocytes, 48 h; Potency, µM (top dose mostly 28.7 µM), inactives show at the top dose activity change, negative = inhibition, most hits filed as inhibitors; actives 5.9% (n = 310,000); also: % is scaled to controls: 0 for no effect and ±100 for the full control effect
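Here the parasites carry a stable luciferase gene and grow inside erythrocytes in Albumax-based RPMI medium with compound for one erythrocytic cycle. Activity is scored as loss of luminescent signal.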
NS1 function inh = inhibitors of influenza NS1 protein function. AID 2326. actives 0.4% (n = 270,000). Potency, µM (highest dose often 46.1 µM), inactives show at the top dose activity, positive = more growth; calls by dose curve; also: actives are rising curves; nearly all actives have a fitted effect of over 50% in size
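In this qHTS, NS1 from influenza A is expressed in budding yeast, where it slows growth. Cells are switched from glucose to 2% galactose medium (pH 6.0, -URA), treated with compound, and growth recovery is read at OD600.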
Pf growth 96h = P. falciparum growth inhibition at 96 hours. P. falciparum luciferase reporter growth, 96 h. Potency, µM (series often up to 28.7 µM), for the others: at the highest dose activity change, negative = inhibition, actives largely listed as inhibitors. actives 6.9% (n = 320,000). AID 504834; also: % is scaled to controls: 0 for no effect and ±100 for the full control effect
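Cell-based qHTS: luciferase-tagged P. falciparum in erythrocytes (2% hematocrit, 0.05% parasitemia final) incubated with compounds for 96 hours, 37 C, 5% CO2; luciferase detection reagent then added and luminescence measured.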
The depositor's hits bear a star; [ ] = remark or other dose. Unless noted, calls follow the shape of the dose curve; as a rule, active = well fitted inhibition curve with a large enough effect; inconclusive = small, poorly fitted or top-dose-only effect, or another doubt; inactive = no such curve, though single readings can be large or run the other way. Potency is read from the fitted curve at half-maximal effect.

`O=C(CN1C(=O)NC2(CCCCCCC2)C1=O)Nc1ccc(Cl)cc1` gave SARS PLP yeast -3.9%, Pf growth 48h -12.4% and Pf growth 96h 9.9%.
Screening CCOCCCn1c(=NC(=O)c2ccc(OC)c(OC)c2)c(C#N)cc2c(=O)n3cccc(C)c3nc21 returned SARS PLP yeast 0.8%, Pf growth 48h 2.33µM* and NS1 function inh 1.7%.
Screening Cc1cc(C)n2nc(C(=O)OCC(=O)NCc3ccccc3)nc2n1 returned SARS PLP yeast 0.5%, Pf growth 48h -8.9% and Pf growth 96h -23.2%.
`COc1cc(OC)cc(C(=O)Nc2ccc(N3CCOCC3)cc2N2CCOCC2)c1` gave SARS PLP yeast 11.3%, Pf growth 48h inconclusive and Pf growth 96h 13.1µM*.
Screening O=C1Cc2ccccc2N1c1c(Cl)cccc1Cl returned SARS PLP yeast 5.5%, Pf growth 48h -28.9%, NS1 function inh 10.0% and Pf growth 96h 3.29µM*.
For COc1ccccc1CNc1ccc(Br)cn1 the results were SARS PLP yeast -5.6%, Pf growth 48h -23.4%[0.00184 µM], NS1 function inh -4.9% and Pf growth 96h inconclusive.
Cc1ccn2c(NC(=O)C(C)(C)Oc3ccc(Cl)cc3)c(-c3cccs3)nc2c1 was read as SARS PLP yeast -34.4%, Pf growth 48h -22.4%, NS1 function inh -8.0% and Pf growth 96h 11.7µM*.
`Cc1cccc(N2CCN(CCCNC(=O)c3ccc(NC(=O)C4=CSCCO4)cc3)CC2C)c1` (stereo unspecified) gave SARS PLP yeast 0.0%, Pf growth 48h inconclusive, NS1 function inh 1.8% and Pf growth 96h -2.5%.
NC(=O)C1CCN(CC(=O)Nc2ccccc2N2CCOCC2)CC1 was read as SARS PLP yeast 0.1%, Pf growth 48h 5.5%, NS1 function inh 4.0% and Pf growth 96h 15.4%.
CN(C)c1ccc(C(=O)N2CCCC2)cc1 was read as SARS PLP yeast 1.7%, Pf growth 48h 43.3% and Pf growth 96h 11.7µM*.
`COc1ccc(C(=O)NCC(O)COc2ccc(C(C)(C)C)cc2)cc1[N+](=O)[O-]` (stereo unspecified) gave SARS PLP yeast 19.7%, Pf growth 48h -4.2%, NS1 function inh 10.6% and Pf growth 96h 6.57µM*.
For Cc1cc(/C=C2\SC(=O)NC2=O)c(C)n1-c1ccc(N2CCOCC2)cc1 the results were SARS PLP yeast -0.9%, Pf growth 48h 10.4µM*, NS1 function inh 0.0% and Pf growth 96h inconclusive.
For Oc1[nH]c2ccc(Br)cc2c1N=NC(=S)N1CCOCC1 the results were SARS PLP yeast -1.4%, Pf growth 48h 0.828µM*, NS1 function inh -37.2% and Pf growth 96h 0.415µM*.
`COc1ccccc1C1NC(=O)NC(C)=C1C(=O)OC1CCCC(C)C1` (stereo unspecified) gave SARS PLP yeast -5.0%, Pf growth 48h -1.1%, NS1 function inh inconclusive and Pf growth 96h 19.9%.
Cc1ccc(S(=O)(=O)N2CCCCC2)cc1NC(=O)c1ccccn1 was read as SARS PLP yeast -3.3%, Pf growth 48h 0.0%, NS1 function inh -4.4% and Pf growth 96h 0.2%.
CCSc1ccc([C@@H]2[C@@H]3C(=O)N(CC)C(=O)[C@@H]3[C@]3(C(=O)OC)CCCN23)cc1 was read as SARS PLP yeast -5.7%, Pf growth 48h 10.4µM* and Pf growth 96h inconclusive.
`CCCOc1ccc(N2C(=O)CC(SC(=N)N3N=C(c4ccccc4)CC3c3ccccc3)C2=O)cc1` (stereo unspecified) gave SARS PLP yeast 2.5%, Pf growth 48h 2.33µM* and Pf growth 96h -21.6%.
`O=C1C2C3C=CC(C3)C2C(=O)N1CCN1CCN(S(=O)(=O)c2ccc3ccccc3c2)CC1` (stereo unspecified) gave SARS PLP yeast 1.3%, Pf growth 48h -18.1%, NS1 function inh -35.4% and Pf growth 96h 14.6%.
`CC(NC(=O)c1ccccc1Cl)C(=O)N1CCN(Cc2ccc3c(c2)OCO3)CC1` (stereo unspecified) gave SARS PLP yeast 6.2%, Pf growth 48h 5.0% and Pf growth 96h -6.2%.
`Cc1ccc(CCNC(=O)C2CCN(C(=O)N(C)C)CC2)cc1` gave SARS PLP yeast 0.3%, NS1 function inh -18.4% and Pf growth 96h 1.31µM*.
`COc1ccc(OCC(=O)O/N=C(\N)c2ccc(OC)c(OC)c2)cc1` gave SARS PLP yeast -12.1%, Pf growth 48h -3.1%, NS1 function inh -3.7% and Pf growth 96h inconclusive.
For CCC(C)NC(=O)CCn1c(=O)c2cccn2c2ccc(F)cc21 (stereo unspecified) the results were SARS PLP yeast 1.2%, Pf growth 48h -3.8%, NS1 function inh 1.3% and Pf growth 96h 27.2%.
Screening O=C(Nc1ccccc1)c1cccc(N2C(=O)C3C4C=CC(C5CC45)C3C2=O)c1 (stereo unspecified) returned SARS PLP yeast -1.7%, Pf growth 48h -20.4%, NS1 function inh 11.8% and Pf growth 96h inconclusive.
Screening O=C(NNc1c2ccccc2nc2ccccc12)C12CC3CC(CC(C3)C1)C2 returned SARS PLP yeast -3.6%, Pf growth 48h inconclusive, NS1 function inh 3.4% and Pf growth 96h 13.1µM*.
Cc1ccc(S(=O)(=O)N2c3ccccc3NC(=O)CC2C)cc1 (stereo unspecified) was read as SARS PLP yeast 4.0%, Pf growth 48h inconclusive, NS1 function inh 3.2% and Pf growth 96h 15.8%.
Screening CCN(Cc1ccccc1)C(c1cc2cc(C)ccc2[nH]c1=O)c1nnnn1CCOC (stereo unspecified) returned SARS PLP yeast 3.5%, Pf growth 48h inconclusive, NS1 function inh -36.6% and Pf growth 96h 11.7µM*.
For Cc1nc2c(cc1N)nc(C)n2Cc1ccccc1 the results were SARS PLP yeast -3.9%, Pf growth 48h -2.1%, NS1 function inh 0.4% and Pf growth 96h 2.62µM*.
`O=C1C(Cc2c[nH]c3ccccc23)NC(=S)N1Cc1ccccc1` (stereo unspecified) gave SARS PLP yeast -2.0%, Pf growth 48h inconclusive, NS1 function inh 6.3% and Pf growth 96h 13.1µM*.
N#Cc1ccc(C23CC4(C2)[C@H](CN(Cc2ccc(C(F)(F)F)cc2)[C@@H]4c2ccccc2)C3c2ccccc2)cc1 (stereo partly specified) was read as SARS PLP yeast 0.2%, Pf growth 48h inconclusive, NS1 function inh 6.6% and Pf growth 96h inconclusive.
`O=C(/C=C/c1ccccc1)CC(O)(c1ccccc1)C(F)(F)C(F)F` (stereo unspecified) gave SARS PLP yeast -22.3%, NS1 function inh -123.2% and Pf growth 96h 7.38µM*.
Screening CC(C)c1nc2sc(C(=O)O)c(N)c2c2c1CCCC2 returned SARS PLP yeast -0.7%, Pf growth 48h inconclusive, NS1 function inh -0.3% and Pf growth 96h 13.1µM*.
`COc1ccc(-c2ccc(N)cn2)cn1` gave SARS PLP yeast -0.4%, Pf growth 48h 79.0% and Pf growth 96h 82.2%.
Screening CC(=O)NC(Cc1ccc(C)cc1)C(=O)NC1CCN(C(=O)NCc2ccccc2)CC1 (stereo unspecified) returned SARS PLP yeast 1.0%, Pf growth 48h -5.4%, NS1 function inh 1.4% and Pf growth 96h 32.9%.
For Fc1ccc(C(CCCn2nnc(-c3cccnc3)n2)c2ccc(F)cc2)cc1 the results were SARS PLP yeast -18.3%, Pf growth 48h 14.7µM*, NS1 function inh -0.7% and Pf growth 96h -8.6%.
